# Many of the other results were omitted from the sample, so hits are more common in it than they were.
# EZH2 inh: EZH2/PRC2 methyltransferase inhibitors, primary screen, biochemical, DELFIA time-resolved fluorescence, single point. PRC2 H3K27 methylation, DELFIA TRF, 1 h. inhibition, % at 12.5 µM. 57,000 tested, 0.35% active. AID 651548, 2012;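 active = mean inhibition of replicates at least 50% and every single replicate also reaching 50%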;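 also: dimethyl H3K27 on biotinylated H3 21-44 peptide detected by antibody; plate controls were median neutral control wells for no effect and median positive control wells for full effect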
# An asterisk follows results filed as active.
SMILES,EZH2 inh
Cc1ccc2nc(-c3ccc(NC(=O)C(C)Oc4ccc5c(C)cc(=O)oc5c4)cc3)sc2c1 (centres undefined),-10
COC(=O)CCCCCCC(=O)N/N=C/c1ccccc1,22
O=C(OCc1ccccc1O[C@@H]1O[C@H](CO)[C@@H](O)[C@H](O)[C@H]1O)c1c(O)cccc1O[C@@H]1O[C@H](CO)[C@@H](O)[C@H](O)[C@H]1O,2
CC(C)CC#Cc1ccc2c(c1)O[C@H](CN(C)Cc1ccc(C(=O)O)cc1)[C@@H](C)CN([C@H](C)CO)S2(=O)=O,70*
CCn1c(SCC(=O)Nc2ccccc2F)nnc1-c1ccccc1,2
CN(C)c1ccc(/C=N/NC(=O)c2ccccc2O)cc1,-6
N#Cc1c(C(F)(F)F)cc(-c2cccs2)nc1SCC(O)COc1ccc(Cl)cc1 (centres undefined),15
COc1ccccc1NC(=O)CSc1nnc(-c2ccccc2Cl)n1-c1ccccc1,-5
Cc1ccc(S(=O)(=O)NC(C)C(=O)Nc2ccc3c(c2)OCCO3)cc1 (centres undefined),-22
Cc1ccc(-c2ccc3c(c2)O[C@H](CN(C)Cc2ccc(C(=O)O)cc2)[C@H](C)CN([C@H](C)CO)S3(=O)=O)cc1,28
CN(C)S(=O)(=O)N(CC(=O)O)c1ccccc1,16
COc1cc(/C=C/c2cc(O)cc(O[C@@H]3O[C@H](CO)[C@@H](O)[C@H](O)[C@H]3O)c2)ccc1O[C@@H]1O[C@H](CO)[C@@H](O)[C@H](O)[C@H]1O,28
Cc1cc(=O)oc2cc(NC(=S)NCc3cccnc3)ccc12,-9
O=C(Cn1cnc2ccccc2c1=O)Nc1ccccc1Cl,-15
CC(C)=CCc1cc(/C=C2\OC(=O)C(c3cc4c(cc3O)OC(C)(C)CC4)C2=O)ccc1O (centres undefined),78*
Cc1cc(C)nc(NS(=O)(=O)c2ccc(NC(=O)c3ccc(-c4ccccc4)cc3)cc2)n1,56*
CC1(C)CC[C@]2(C(=O)O)CC[C@]3(C)C(=CCC4[C@@]5(C)C[C@@H](O)[C@H](O)C(CO)(CO)C5CC[C@]43C)C2[C@@H]1O (some centres undefined),44
COc1cccc(-c2nc(SCC(=O)Nc3cccc(C(F)(F)F)c3)[nH]c(=O)c2C#N)c1,68*
Cc1nnc(Nc2ccc(OCC(=O)N3CCN(c4ccccc4)CC3)cc2)c2ccccc12,0
CC(C)(C)ONC(=O)c1ccc(-n2cc(C(=O)NO)nn2)cc1,1
O=S(=O)(NCCCO)c1ccc(Br)cc1,-10
C/C=C1\C(O[C@@H]2O[C@H](CO)[C@@H](O)[C@H](O)[C@H]2O)OC=C(C(=O)OC)C1CC(=O)OC[C@H]1O[C@@H](OCCc2ccc(O)cc2)[C@H](OC(=O)CC2C(C(=O)OC)=COC(O[C@@H]3O[C@H](CO)[C@@H](O)[C@H](O)[C@H]3O)/C2=C\C)[C@@H](O)[C@@H]1O (some centres undefined),2
NC(=O)[C@@H]1[C@H]2C(=O)O[C@H](c3ccccc3)[C@H](c3ccccc3)N2[C@H](c2ccc(OCCO)cc2)[C@@]12C(=O)Nc1ccc(C#CC3(O)CCCCCC3)cc12,-29
COc1cccc(C#Cc2cnc3c(c2)C(=O)N([C@@H](C)CO)C[C@@H](C)[C@@H](CN(C)C(=O)C2CCCCC2)O3)c1,-10
O=c1c(OC2OC(CO)C(O)C(O)C2OC2OC(CO)C(O)C(O)C2O)c(-c2ccc(O)cc2)oc2cc(O)cc(O)c12 (centres undefined),87*
SMILES,EZH2 inh
C=CCOC(=O)C1=C[C@H](c2coc3ccccc3c2=O)C[C@H](OCc2ccc(CO)cc2)O1,0
COc1ccc(C#Cc2ccc3c(c2)[C@]2(C(=O)N3)[C@H](c3ccccc3OCCO)N3[C@H](c4ccccc4)[C@H](c4ccccc4)OC(=O)[C@H]3[C@@H]2C(N)=O)cc1,-38
C[C@@H]1CN([C@H](C)CO)C(=O)c2cc(NS(=O)(=O)c3cccs3)ccc2O[C@@H]1CN(C)Cc1ccccc1,-6
COc1cc(Br)cc(/C=N/NC(=O)c2ccccc2O)c1O,5
C[C@@H]1CC[C@]2(C(=O)O)CC[C@]3(C)C(=CCC4[C@@]5(C)CC[C@@H](O)[C@](C)(C(=O)O)C5CC[C@]43C)C2[C@H]1C (some centres undefined),-13
O=C(O)Cc1cccc(OCCCN(Cc2cccc(C(F)(F)F)c2Cl)CC(c2ccccc2)c2ccccc2)c1,85*
COC(=O)Cn1nnc(-c2nnn(COC(C)=O)c2-c2ccccc2)c1-c1ccccc1,-11
COc1ccccc1NC(=O)c1sc2ncn(CC(=O)Nc3ccccc3C)c(=O)c2c1C,-3
CO[C@@H](CN(C)S(=O)(=O)c1ccc(C)cc1)[C@@H](C)CN(Cc1ccccc1Cl)[C@H](C)CO,51*
Cc1cccc(C)c1Nc1c(-c2ccsc2)nc2sccn12,12
O=[N+]([O-])c1cccc(S(=O)(=O)NCCOc2cccc(Cl)c2Cl)c1,1
C=C[C@H]1[C@H](O[C@@H]2O[C@H](CO)[C@@H](O)[C@H](O)[C@H]2O)OC=C(C(=O)OC)[C@H]1C[C@@H]1N[C@H](C(=O)O)Cc2c1[nH]c1ccccc21,98*
C/C=C1/[C@H](O[C@@H]2O[C@H](CO)[C@@H](O)[C@H](O)[C@H]2O)OC=C(C(=O)OC)[C@H]1CC(=O)OCCc1ccc(OC(=O)C[C@@H]2C(C(=O)OC)=CO[C@@H](O[C@@H]3O[C@H](CO)[C@@H](O)[C@H](O)[C@H]3O)/C2=C/C)cc1,61*
COc1ccc(-c2nc(SCC(=O)Nc3cccc(C(F)(F)F)c3)n[nH]2)cc1,19
Cn1c(SCC(=O)Nc2ccccc2C(F)(F)F)nnc1-c1cccc(N)c1,-13
